Most compounds without a hit are left out; they make up all but 2.8% or so of the library.
Peg3 prom inh: inhibitors of Peg3 promoter | HeLa PEG-Prom luciferase reporter, luminescence, overnight | inhibition, % at 20 µM | 360,000 compounds, 1.7% hits | AID 588405;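 active = inhibition of at least 50% at 20 µM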
HIF-2a inh: blocks HIF-2a reporter activity. inhibition, % at 18.8 µM. 360,000 compounds, 0.72% hits. 786-0 RCC cells HIF-2a reporter, luciferase luminescence, overnight;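 active = inhibition of the luminescence signal of 40% or more relative to plate controls, in a single-dose primary screen at 18.75 µM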
MITF TRPM1 inh: MITF TRPM1 promoter inhibition in SK-MEL-5 cells; SK-MEL-5 TRPM1 promoter luciferase, 24 h; inhibition, % at 12.5 µM; 330,000 compounds, 0.83% hits;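 active = mean inhibition across replicates of 60% or more, whatever share of single replicates reaches that level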
KKLEB tox: reduces viability of KKLEB cystic fibrosis airway cells; AID 602141; KKLEB CF airway cells viability, ATPlite luminescence, overnight; hits give low values; cells stimulated with P. aeruginosa culture filtrate; activity change (cytotoxicity), % at 5 µM; 360,000 compounds, 0.36% hits;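 active = corrected activity change at or below -50% at 5 µM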
CF NFkB block: cystic fibrosis NF-kB activation inhibition; KKLEB NF-kB-GFP reporter, PAF-induced, GFP fluorescence overnight; inhibition, % at 5 µM; 360,000 compounds, 0.86% hits; AID 588850;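 active = at least 50% inhibition at 5 µM, scaled per plate between neutral and stimulator controls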;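 also: PAF is a Pseudomonas aeruginosa culture filtrate used as stimulus; plate controls were PAF-stimulated DMSO wells for no effect and unstimulated DMSO wells for full effect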
Shn3 3UTR inh: inhibitors of Schnurri-3 3'UTR reporter in osteoblasts | Clone20 osteoblast Shn3 3'UTR firefly luciferase, 24 h | inhibition, % at 12.5 µM | 360,000 compounds, 0.52% hits;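 active = mean inhibition of at least 75% with every replicate also reaching 75%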;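 also: 0% = median of neutral control wells and 100% = pilot-screen positive control compound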
Mdm2-MdmX confirm: confirmation of inhibitors of human Mdm2/MdmX interaction, set 2 | SaOS-2 split-luciferase Mdm2/MdmX complementation, luminescence | 740 compounds, 99% hits | AID 504601 | inhibition, % at 8 µM | shares compounds with HIF-2a inh;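 active = mean inhibition of the luminescence signal across two replicates at or above 26 percent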
HIF-2a inh conf: confirmation of HIF-2a inhibitors | inhibition, % at 18.8 µM | 1,800 compounds, 56% hits | shares compounds with HIF-2a inh | 786-0 RCC cells, HIF-2a luciferase reporter luminescence, overnight;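 active = mean inhibition across four replicates of at least 40 percent at the single tested concentration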
HIF-1a cs: counter-screen for HIF-2a inhibitors: HIF-1a inhibition in MiaPaCa-2 cells; shares compounds with HIF-2a inh; MiaPaCa-2 HIF-1a luciferase reporter, desferoxamine, overnight; inhibition, % at 18.8 µM; AID 651589; 1,800 compounds, 72% hits;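 active = mean inhibition of the reporter signal across four replicates at the single tested dose of 50% or more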
Active calls of the source: *; ? = inconclusive; · = no result shown.

SMILES	Peg3 prom inh	HIF-2a inh	MITF TRPM1 inh	KKLEB tox	CF NFkB block	Shn3 3UTR inh	HIF-2a inh conf	HIF-1a cs	others
CCCC(=O)NC(c1ccc(Cl)cc1Cl)c1ccc2cccnc2c1O (stereo not drawn)	59*	12	66*	-7	-9	92*	·	·	Mdm2-MdmX confirm=85*
Cc1c(CCC(=O)N[C@@H](C)C(=O)O)c(=O)oc2cc3occ(-c4ccccc4)c3cc12	6	26	-13	-2	-2	-30	·	·
CCOC(=O)COc1ccc(/C=C/[N+](=O)[O-])c(OCC(=O)OCC)c1	106*	75*	92*	-15	16	73	7	90*
NC(=O)CC(NC(=O)c1ccccc1)c1ccc(NCCc2ccc(Cl)cc2)c([N+](=O)[O-])c1 (stereo not drawn)	16	50*	7	-14	2	45	-3	33
CCOC(=O)c1c2c(n(C)c1C)C(=O)C(=O)c1ccc(Br)cc1-2	101*	12	87*	-78*	97*	94*	·	·	Mdm2-MdmX confirm=97*
O=C(Nc1cccc(-c2nc3ccccc3s2)c1)C1=COCCO1	-163	-115	-4	-7	-22	-43	·	·
CCC(=O)Nc1cccc(C(=O)/C=C/c2ccccc2)c1	102*	44*	10	-10	3	-36	-46	101*
CC(=O)Nc1ccc(S(=O)(=O)Nc2cccc3cccnc23)cc1	0	23	6	11	-26	-8	·	·
O=C(Nc1ccccc1C(=O)NCc1ccco1)Nc1cccc2ccccc12	-2	54*	2	2	5	9	6	33
O=C(N/N=C\c1c(O)ccc2ccccc12)c1ccc(S(=O)(=O)N2CCCCC2)cc1	64*	29	76*	-35	9	89*	·	·	Mdm2-MdmX confirm=87*
CCCCSC(=S)NC1CCS(=O)(=O)C1 (stereo not drawn)	18	32	38	-11	40	-18	·	·
Nc1ccc(C(=O)N/N=C\c2ccc(OC(=O)c3ccccc3Cl)cc2)cc1	-1	-22	-34	-1	-23	0	·	·
CC(C)N1C(=O)/C(=C/c2nc3ccccc3c(=O)n2-c2ccccc2)c2ccccc21	32	64*	22	1	3	-1	59*	102*
O=C1C(=C(I)I)c2ccccc2-c2ccccc21	104*	93*	99*	-100*	82*	98*	96*	103*
C[C@H]1CN([C@@H](C)CO)C(=O)c2cc(Br)cnc2O[C@H]1CN(C)C(=O)C1CC1	11	-4	·	6	-17	1	·	·
Cc1cccc(C(=O)N[C@H](C(=O)Nc2nnc(C3CC3)s2)C(C)C)c1	6	25	-15	0	8	-5	·	·
CCOc1ccc(-n2cnc3scc(-c4ccc(OC)c(OC)c4)c3c2=O)cc1	17	41*	13	0	13	-16	15	26
COC1(OC)C(/C=C/c2ccc(C)cc2)C(C#N)(C#N)C1(OC)OC (stereo not drawn)	22	43*	28	-11	19	?	7	65*
Cc1ccc(Oc2ccc(OCC(=O)Nc3ccncc3)cc2)cc1	9	55*	·	-6	-4	?	77*	50*
O=C(/C=C/[C@H]1O[C@@H](n2ccc(=O)[nH]c2=O)[C@H](O)[C@@H]1O)NCCCc1ccccc1	-1	11	·	19	8	4	·	·
Oc1cc(O)cc(-c2cc3ccc(O)cc3o2)c1	-243	40*	11	-15	-8	3	23	11
CC(=O)/C=C1/C(=O)Nc2ccccc21	22	40*	28	-2	-2	29	49*	5
CC(=O)c1ccc(NC(=O)COC(=O)/C=C/c2cccs2)cc1	-12	-6	11	-11	-14	-18	·	·
Cc1ccc(NC(=S)/C(C#N)=C2/Nc3ccccc3S2)cc1	30	68*	·	5	43	-1	40	56*
Cc1ccccc1Cn1ccc(NC(=O)CCSc2nc(-c3ccco3)cc(C(F)(F)F)n2)n1	3	22	5	-7	9	15	·	·
SMILES	Peg3 prom inh	HIF-2a inh	MITF TRPM1 inh	KKLEB tox	CF NFkB block	Shn3 3UTR inh	HIF-2a inh conf	HIF-1a cs	others
COc1ccc(S(=O)(=O)Nc2cccc(S(=O)(=O)N3CCCCCC3)c2)cc1	10	5	1	-6	0	3	·	·
O=C(COC(=O)Cc1n[nH]c(=O)c2ccccc12)Nc1ccc(Cl)cc1F	11	15	4	2	-1	·	·	·
Nc1cc(Nc2ccccc2)ccn1	-18	4	-2	-24	-9	10	·	·
CN(C(=O)CSc1cc(C(=O)c2nccn2C)c2ccccc2n1)c1ccccc1	50	50*	17	-6	23	·	29	52*
Cc1[nH]c(=O)c(C(=O)/C=C/c2ccccc2F)c2c1CCCC2	110*	90*	84*	-38	91*	6	92*	100*	Mdm2-MdmX confirm=103*
Oc1c(N=Nc2ccc(F)cc2)ccc2ccccc12	-177	-135	-11	-23	3	-56	·	·
Nc1nc2c(ncn2[C@@H]2O[C@H](CNS(=O)(=O)C3CC3)[C@@H](O)[C@H]2O)c(=O)[nH]1	8	1	·	1	-13	-7	·	·
O=[N+]([O-])c1cnc(Sc2ccncn2)s1	110*	95*	83*	-14	75*	28	·	·	Mdm2-MdmX confirm=102*
Nc1c(C(=O)CSc2nc3ccccc3o2)c(=O)[nH]c(=O)n1C1CC1	-110	-150	-48	-9	1	-23	·	·
O=C1NC2c3c(I)sc(I)c3C(=O)C2O1 (stereo not drawn)	106*	53*	59	9	-16	17	4	48
C[C@@H]1CC=C[C@H]2[C@H]1C(=O)N(Cc1ccccc1)[C@H]2c1ccc2ccccc2c1	21	44*	-27	-17	42	-3	8	52*
COC(=O)Cc1ccc(OC2(C)CCN(Cc3ccc(-c4ccccn4)cc3)C2)cc1 (stereo not drawn)	-7	-17	·	-4	-17	58	·	·
CCCCn1c(N)c(N(CC(C)C)C(=O)c2cccc(-n3cnnn3)c2)c(=O)[nH]c1=O	-3	5	5	4	-13	-10	·	·

Screening data deposited in PubChem BioAssay by several laboratories.
